TRPV1 PAM: enhances activation of the human vanilloid receptor TRPV1; Q8NER1; TRPV1-expressing cells, Fluo-8 calcium influx, capsaicin EC20 potentiation; potentiation, % at 8.33 µM; 0.02% of 320,000 active; in the data active = potentiation above about 80%; inconclusive = between about 30% and that limit
Target sequence (Q8NER1 whole entry, looked up): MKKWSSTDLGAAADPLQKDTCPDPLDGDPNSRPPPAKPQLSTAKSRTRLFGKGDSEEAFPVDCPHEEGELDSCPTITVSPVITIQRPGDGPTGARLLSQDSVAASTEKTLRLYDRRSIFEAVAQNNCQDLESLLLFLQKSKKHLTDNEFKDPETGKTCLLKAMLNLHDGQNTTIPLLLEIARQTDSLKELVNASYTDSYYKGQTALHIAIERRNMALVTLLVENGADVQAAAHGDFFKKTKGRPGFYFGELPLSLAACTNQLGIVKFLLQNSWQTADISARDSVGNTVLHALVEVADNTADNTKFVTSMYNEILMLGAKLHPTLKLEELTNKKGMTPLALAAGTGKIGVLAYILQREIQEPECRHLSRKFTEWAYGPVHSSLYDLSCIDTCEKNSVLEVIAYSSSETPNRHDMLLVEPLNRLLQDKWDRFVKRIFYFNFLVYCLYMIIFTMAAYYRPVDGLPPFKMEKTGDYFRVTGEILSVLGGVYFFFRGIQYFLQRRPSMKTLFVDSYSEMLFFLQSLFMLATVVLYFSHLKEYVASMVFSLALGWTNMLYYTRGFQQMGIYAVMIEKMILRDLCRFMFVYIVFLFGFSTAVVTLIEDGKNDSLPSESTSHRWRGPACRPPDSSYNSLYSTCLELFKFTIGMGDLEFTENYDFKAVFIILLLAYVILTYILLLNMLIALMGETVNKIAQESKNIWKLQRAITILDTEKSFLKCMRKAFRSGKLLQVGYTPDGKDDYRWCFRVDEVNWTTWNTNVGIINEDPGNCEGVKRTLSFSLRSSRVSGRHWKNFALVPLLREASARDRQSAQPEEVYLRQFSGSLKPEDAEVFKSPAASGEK
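TRPV1-expressing cells were cultured overnight at 35.5C and loaded with Fluo-8 calcium dye for 40 to 90 min at room temperature. After a 10 s baseline, compound was added and calcium influx was read kinetically for 3 min (ex 480/em 520 nm).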
D1 antag: antagonists of human D1 dopamine receptor; P21728; HEK293 TREx D1 cells, calcium flux, dopamine EC80; active compounds read low; activity change, negative = inhibition, % at 10 µM; 3.2% of 360,000 active; in the data active = activity change below about -30%
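Compound effects on dopamine-evoked calcium signalling were measured in tetracycline-induced HEK293 Trex D1 cells. Dopamine at EC80 followed a 180 s compound pre-read, and fluorescence was tracked kinetically for 180 s more.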
D1 agonist: human D1 receptor agonism | P21728 | HEK293 T-REx D1 cells, calcium flux, agonist mode | activation, % at 2 µM | 1% of 360,000 active; in the data active = activation above about 30%
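Agonism was scored from calcium flux recorded over 180 s (1 read/s) after pintool compound addition, following a 10-cycle baseline. Cells were inducible force-coupled HEK293 TREx D1, plated overnight at 30 C and loaded with no-wash calcium dye.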
D1 PAM: potentiators of human D1 dopamine receptor; 0.036% of 360,000 active; HEK293 TREx D1 cells, calcium flux, dopamine EC20 potentiation; P21728; potentiation, % at 10 µM; in the data active = potentiation above about 30%
TRPV1 agonist: agonists of human vanilloid receptor 1 (TRPV1) | Q8NER1 | TRPV1-expressing cells, Fluo-8 calcium influx, agonist mode | activation, % at 8.33 µM | 0.19% of 320,000 active | AID 540275; in the data active = activation above about 80%; inconclusive = between about 30% and that limit
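TRPV1-expressing cells were cultured overnight at 35.5C and loaded with Fluo-8 calcium dye for 40 to 90 min at room temperature. After a 10 s baseline, compound was added and calcium influx was read kinetically for 3 min (ex 480/em 520 nm).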
A number is an active result; n = inactive; u = inconclusive; x = no result shown. A selection: hits, their analogues and other compounds. The true share with any hit is near 4.2%.

SMILES	TRPV1 PAM	D1 antag	D1 agonist	D1 PAM	TRPV1 agonist
O=C(Nc1ccc(Cl)cc1)Nc1ccc(N2CCOCC2)cc1	u	n	n	n	n
CCCCCCn1c(SCC(C)C)nc2c1c(=O)[nH]c(=O)n2C	n	n	n	n	n
O=C(NCCS(=O)(=O)NCc1ccccc1Cl)c1ccc2c(c1)OCO2	n	-35.1	n	n	n
O=C(OCC(=O)c1cccs1)c1ccc(NC(=O)c2ccco2)cc1	n	-33	n	n	n
Cc1cccn2c(=O)cc(COc3ccc(NC(=O)C(C)Oc4ccccc4)cc3)nc12 (stereo unspecified)	x	-49	n	n	x
N#C/C(=C/c1ccc(F)cc1)C(N)=S	n	n	n	n	n
CCOc1ccc2nc(C)cc(Nc3ccccc3OCC)c2c1	x	-49	n	n	x
C=CCC(CC=C)(CNC(=O)C(=O)Nc1ccc(Br)cc1)c1ccc(OC)c(OC)c1	x	n	n	n	x
CCOC(=O)c1c(C)sc(-c2c(-c3cccc(Cl)c3)[nH]c3c2c(=O)n(C)c(=O)n3C)c1O	x	n	315.4	n	x
O=S(=O)(c1ccc(F)c(F)c1F)N1CCN(C(=S)NC2CC3CCC2C3)CC1 (stereo unspecified)	n	-30.5	n	n	n
NCC(c1ccc(Cl)cc1Cl)c1c[nH]c2ccccc12 (stereo unspecified)	n	n	41	n	n
COc1ccc(CNC(=O)C2CCCN(S(=O)(=O)c3ccc4c(ccn4C)c3)C2)c(OC)c1 (stereo unspecified)	x	n	n	n	x
CC(C)c1ccc(NC(=O)Cn2c(=O)oc3cc(S(=O)(=O)N4CCCC4)ccc32)cc1	x	-36	n	n	x
Cc1ccc(N2C(=O)CSC23C(=O)N(CC(=O)Nc2ccccc2F)c2ccccc23)cc1C (stereo unspecified)	x	-32	n	n	x
Cc1sc2ncn(CC(=O)Nc3ccc(C(C)C)cc3)c(=O)c2c1S(=O)(=O)N1CCN(c2ncccn2)CC1	x	-61	n	n	x
O=C(Nc1cccc([N+](=O)[O-])c1)c1cc2ccccc2cc1O	n	-42.1	n	n	n
O=S(=O)(c1ccccc1)N(CC(O)COc1ccccc1)c1ccccc1 (stereo unspecified)	x	-31	n	n	x
O=C(Nc1ncc(Cc2cccc(C(F)(F)F)c2)s1)C1CCCO1 (stereo unspecified)	n	-40	n	n	n
CC(C)N1CCc2c(sc(NC(=S)NC(=O)c3ccccc3)c2C#N)C1	n	n	n	n	n
O=c1[nH]c(SCc2c(F)cccc2Cl)nc2c1CCCC2	x	n	n	n	x
O=C(CC1Oc2ccccc2NC1=O)NC1CC1 (stereo unspecified)	n	n	n	n	n
CN(C)c1ccc(C2C=C(c3ccccc3)Nc3nnnn32)cc1 (stereo unspecified)	x	n	31	n	x
CCOC(=O)c1ccc(NC(=O)Nc2cc3c(cc2N2CCCC2)n(C)c(=O)n3C)cc1	x	-31.8	n	n	x
COc1ccc2c(c1)CC/C2=N\OC(=O)c1ccccc1C	n	n	n	n	n
COc1cc(OC)c2ccc(=O)oc2c1C(CCN1CCN(c2ccccc2)CC1)c1ccc(N(C)C)cc1 (stereo unspecified)	n	-74	n	n	n
SMILES	TRPV1 PAM	D1 antag	D1 agonist	D1 PAM	TRPV1 agonist
O=C(c1ccc(F)cc1)N1CCc2c([nH]c3ccccc23)C1c1ccc(Cl)cc1 (stereo unspecified)	x	n	n	n	x
Cc1cccc(OCC(=O)NC2CCCCCC2)c1C	n	n	n	n	n
Cc1ccccc1CNC(=O)C1CCCCN1S(=O)(=O)c1ccc(F)cc1 (stereo unspecified)	x	-32	n	n	x
COc1ccc(OC)c(-c2cc(C(=O)Nc3c(C)nn(Cc4ccccc4)c3C)no2)c1	n	-44	n	n	n
CN(C)CCCN(Cc1ccccc1)C(=S)Nc1cccc(C(F)(F)F)c1	n	n	n	n	n
CCOC(=O)Cn1c(S(=O)(=O)Cc2cccc(F)c2)nc(-c2ccccc2)c1-c1ccccc1	x	-38	n	n	x
COc1ccccc1C(=O)NC1=NC(c2ccc(Br)cc2)CC(=O)N1 (stereo unspecified)	x	n	n	n	x
COc1ccccc1C(=O)Nc1c(C(=O)Nc2ccccc2F)oc2ccccc12	x	n	n	n	x
CCOC(=O)c1ccc2c(c1)N(C)C(=O)c1ccccc1S2	n	n	n	n	n
Cc1ccccc1OCc1nc2c3cnn(-c4cccc(F)c4)c3ncn2n1	x	n	n	n	x
c1ccc(-n2nnnc2Oc2ccc(-n3ccnc3)cc2)cc1	n	n	n	n	n
O=C(CC1SC(N2CCCCC2)=NC1=O)Nc1cccc(C(F)(F)F)c1 (stereo unspecified)	n	-33.8	n	n	n
N/C(CC(=O)NC1CCCCC1)=N\OCC(=O)Nc1ccc(Cl)c(Cl)c1	n	-94	n	n	n
COc1ccccc1CNC(=O)CN(C)S(=O)(=O)c1ccc2c(c1)c(=O)n(C)c(=O)n2C	n	-36.8	n	n	n
O=C(OCn1ncc(Br)c(Br)c1=O)c1ccccc1Cl	n	n	n	n	n
CCCOc1ccc(CNC(=O)c2ccc(C)c(-n3c(C)nc4cccnc43)c2)cc1	x	n	n	n	x
Oc1c(Cl)cc(Cl)cc1Sc1cc(Cl)cc(Cl)c1O	n	-55.8	n	n	n
S=C(NCc1cccnc1)Nc1ccc(Oc2ccccc2)cc1	n	n	n	n	u
CCCCOC(=O)Nc1ccc(C(=O)OCCC)cc1	n	-31	n	n	u
CCN(CC)C(=O)CC(c1cc(OC)c(OC)c(OC)c1)c1c(OC)cc(OC)c2ccc(=O)oc12 (stereo unspecified)	n	n	n	n	n
N=c1n(CC(=O)c2ccc(Br)s2)c2ccccc2n1Cc1ccccc1	n	n	49	n	n
Cc1ccc(-n2ncc3c(Nc4cccc(C)c4)ncnc32)cc1	x	-33	n	n	x
Cc1nc2ncnn2c(C)c1CCC(=O)O	n	-37	n	n	n
COc1ccc(Cn2c(CCC(=O)Nc3ccccc3)nc3cccnc32)cc1	n	n	n	n	u
Cc1ccc(CNS(=O)(=O)c2ccc(C(C)(C)C)cc2)n1C	n	-31	n	n	n
SMILES	TRPV1 PAM	D1 antag	D1 agonist	D1 PAM	TRPV1 agonist
O=C(Nc1cccc(F)c1)C1CCN(S(=O)(=O)c2ccc3[nH]c4c(c3c2)CCCCC4)CC1	x	-31.6	n	n	x
N#Cc1c(N)nc2c3c(sc(=N)c2c1N)NC(=O)CC3c1ccccc1 (stereo unspecified)	n	-35	n	n	n
CCN1C(=S)SC(=O)C1=C1C=C(C)N(Cc2ccco2)C(C)=C1	n	n	171	n	n
CCN(C(=O)Cn1ncc2c(=O)oc3ccccc3c21)c1ccccc1F	x	n	n	n	x
CCCn1c(SCC(=O)O)nc2ccccc21	n	-88	n	n	n
COc1cc(C2/C(=C(\O)c3ccc4c(c3)OCCO4)C(=O)C(=O)N2Cc2ccco2)ccc1O (stereo unspecified)	n	n	n	n	n
CCCc1nnc(NC(=O)Cn2c(=O)oc3cc(Br)ccc32)s1	n	n	61.8	n	n
COc1ccc(C(=O)CC(=O)C(=O)Nc2c(C)cccc2C)cc1	n	n	n	n	n
